The entries come from a sample that favours hits as a whole.
Pf Dd2 growth – blocks in vitro growth of P. falciparum Dd2; P. falciparum Dd2 growth, SYBR Green, 72 h; Potency, µM (doses to about 28.9 µM), hits mostly inhibitors; actives 4.3% (n = 120,000); active means well fitted inhibition curve with a large enough effect; further: nearly all actives have a fitted effect of over 65% in size
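Readout: SYBR Green fluorescence, 485 nm excitation, 535 nm emission, after ~16 h lysis at 37C. Before that, Dd2-infected red cells (2.5% hematocrit) grew 72 h with compound, 29 uM top final concentration.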
Numbers stand for hits; ! = repeats disagree.

For Cc1ccccc1Cn1c(CN2CCC(C(=O)NCc3ccc(Cl)cc3)CC2)cc2ccccc21 the results were Pf Dd2 growth inactive.
CC(=O)Nc1ccc(C2(C(=O)NCc3ccc(F)cc3Cl)CCC2)cc1 was read as Pf Dd2 growth inactive.
`COC(=O)[C@@H]1Cc2c([nH]c3ccccc23)[C@H]2C[C@@H](NCc3cccs3)C[C@@H](c3ccccc3F)N21` gave Pf Dd2 growth inactive.
For COc1ccccc1CCNC(=O)c1ccc2c(c1)c(C)c(C)n2Cc1ccc(Cl)cc1 the results were Pf Dd2 growth inactive.
`COc1ccc(CC(=O)Nc2ccc(N3CCC(NCCCn4cccn4)CC3)cc2)cc1` gave Pf Dd2 growth inactive.
For O=C(NC1CCN(c2cc(-c3ccc(Cl)cc3)[nH]n2)C1)c1ccc2[nH]ccc2c1 (configuration not stated) the results were Pf Dd2 growth inactive.
Screening CCOC(=O)c1ccc(NC(=O)c2oc(=O)c3ccccc3c2-c2ccccc2)cc1 returned Pf Dd2 growth inactive.
Screening Cc1cccc(N2C(=O)C(CC(=O)Nc3cccc(F)c3)N(CCc3ccncc3)C2=O)c1 (configuration not stated) returned Pf Dd2 growth inactive.
For CCOc1ccc(NC(=O)Cn2c(=O)c(-c3noc(C)n3)c3n(c2=O)CCCC3)cc1 the results were Pf Dd2 growth inactive.
For CCCc1cc(CNC(=O)c2ccc(N3C[C@@H](C)O[C@@H](C)C3)nc2)on1 the results were Pf Dd2 growth inactive.
For CC1=C[C@@H](CN(C)CCN(C)C)[C@H](C(C)C)C[C@H]1Cc1nnc(-c2ccccc2)o1 the results were Pf Dd2 growth 3.5µM.
For COc1ccccc1-c1noc(-c2nc(-c3ccncc3)no2)n1 the results were Pf Dd2 growth inactive.
`CCN(C(=O)c1cc2c(Cl)nc3ccc(C)cc3c2s1)c1cc(OC)ccc1OC` gave Pf Dd2 growth 8.91µM.
For COc1cccc(S(=O)(=O)N2CCC3(CC2)CC(CC(=O)N2CCCC2)CCO3)c1 (configuration not stated) the results were Pf Dd2 growth inactive.
CC(=O)Nc1ccc(CN2CCC3(COc4ncccc4[S+](=O)([O-])N3)C2)cc1 (configuration not stated) was read as Pf Dd2 growth inactive.
`O=C(c1ccc2c(c1)N(Cc1cccc(Cl)c1)C(=O)c1ccccc1S2=O)N1CCC(Cc2ccccc2)CC1` (configuration not stated) gave Pf Dd2 growth inactive.
For Cc1ccc(NC(=O)N2CCC(CCNC(=O)Cc3cccc(F)c3)CC2)cc1 the results were Pf Dd2 growth inactive.
For CC(C)CNC(=O)Cc1cccn1-c1ccc(F)cc1 the results were Pf Dd2 growth inactive.
`Cc1ccsc1CN(Cc1ccco1)c1cnc(S(C)(=O)=O)nc1C(=O)Nc1ccc(Cl)cc1` gave Pf Dd2 growth 4.5µM.
`COCCc1noc(-c2nc(-c3ccc(Cl)cc3)no2)n1` gave Pf Dd2 growth inactive.
Screening Cc1ccccc1NC(=O)Cn1c(=O)n(-c2ccc(F)cc2)c(=O)c2c1cc(C)n2C returned Pf Dd2 growth inactive.
`Cc1ccc(C(=O)N2CCC(C(NC(=O)c3cccs3)C(=O)NC3CC3)CC2)cc1` (configuration not stated) gave Pf Dd2 growth inactive.
For O=C1Nc2ccccc2OCC12CCN(Cc1ccccc1C(F)(F)F)CC2 the results were Pf Dd2 growth inactive.
O=C1CC(c2ccccc2)N(C(=O)C2CC2)CCCN(C(=O)CCc2c[nH]c3ccccc23)CCN1 (configuration not stated) was read as Pf Dd2 growth inactive.
`Cn1nc(C(=O)NC2CCCc3c2[nH]c2ccccc32)c2ccccc2c1=O` (configuration not stated) gave Pf Dd2 growth 7.08µM.
`O=C(NCc1ccc(F)cc1)c1csc(N2CCN(c3ccccc3F)CC2)n1` gave Pf Dd2 growth inactive.
CC(=O)N1C2CCC1CN(Cc1cccnc1)C2 was read as Pf Dd2 growth inactive.
For COc1cccc(C(=O)NC(c2ccc(Cl)cc2)c2cc(Cl)c3cccnc3c2O)c1 (configuration not stated) the results were Pf Dd2 growth 3.2µM.
`N#Cc1ccc(CN2CCCC3(CNc4ccccc4[S+](=O)([O-])N3)C2)cc1` (configuration not stated) gave Pf Dd2 growth inactive.
Screening Cn1ccnc1CN1C(=O)CO[C@H](c2ccc(NS(=O)(=O)Cc3ccccc3)cc2)[C@H]1CO returned Pf Dd2 growth inactive.
`Cc1ccccc1CN1CCc2nc(N3CCN(c4ncccn4)CC3)ncc2C1` gave Pf Dd2 growth 8.9µM.
`O=C(COc1ccccc1)Nc1ccc2nc(SCC(=O)N3CCOCC3)sc2c1` gave Pf Dd2 growth inactive.
COc1ccccc1N1CCN(Cc2ccc(=O)n(C)c2)CC1 was read as Pf Dd2 growth inactive.
For O=C(c1ccccc1)N1CC[C@H](c2nc3ccc(F)cc3[nH]2)C1 the results were Pf Dd2 growth inactive.
`Cn1nccc1C(=O)N1CCCCCC1c1nc(-c2ccncc2)no1` (configuration not stated) gave Pf Dd2 growth inactive.
`O=C(Nc1ccc(Cl)cc1)N1Cc2[nH]cnc2C[C@H]1c1nc(-c2ccc(F)c(Cl)c2)no1` gave Pf Dd2 growth inactive.
`COc1ccc(-c2cc(N3CCC(NC(=O)c4ccc(C)cc4)C3)n[nH]2)cc1` (configuration not stated) gave Pf Dd2 growth 11µM.
Screening CC1=C[C@@H](CNS(=O)(=O)c2ccccc2)[C@H](C(C)C)C[C@H]1CC(=O)NCCN(C)C returned Pf Dd2 growth inactive.
`Cc1nn(C)c(C)c1S(=O)(=O)N1CCC2(CCC(=O)N(Cc3ccccc3)CC2)CC1` gave Pf Dd2 growth inactive.
`CC1=C[C@@H](CNS(C)(=O)=O)[C@H](C(C)C)C[C@H]1Cc1nnc(-c2cncn2C)o1` gave Pf Dd2 growth inactive.
For COc1cccc(Nc2sc(C(=O)c3ccc(F)cc3)c(N)c2C(=O)NCc2ccc(Cl)cc2)c1 the results were Pf Dd2 growth inactive.
Screening CCC(=O)N1CCC2(CC1)OCC(C(=O)NCc1ccccc1)N2C(=O)c1cccc(OC)c1 (configuration not stated) returned Pf Dd2 growth inactive.
`COc1ccc(C(=O)N2CCCC3(C2)C(=NC2CCCC2)NC(=O)N3c2cccc(OC)c2)cc1` (configuration not stated) gave Pf Dd2 growth inactive.
`CCC(C)NC(=O)C1CCC(CNS(=O)(=O)c2cccc3nsnc23)CC1` (configuration not stated) gave Pf Dd2 growth 0.794µM.
For Cc1ccc(S(=O)(=O)c2nc(-c3cccs3)oc2SC(C)C)cc1 the results were Pf Dd2 growth inactive.
Screening CCOCC1(C)COc2ccc(C(=O)Nc3cccc(N(C)C)c3)cc2N1 (configuration not stated) returned Pf Dd2 growth 3.2µM.
`CN1c2cccnc2CNCC[C@H]1CO` gave Pf Dd2 growth inactive.
For O=C(Cc1cccc(F)c1)N1CCC(c2n[nH]c(=O)n2-c2ccccc2)CC1 the results were Pf Dd2 growth inactive.
For COc1cccc(N2C(=O)NC(=NC3CCCC3)C23CCN(C(=O)c2ccccc2)C3)c1 (configuration not stated) the results were Pf Dd2 growth inactive.
For Cc1ccccc1CN1Cc2nc(N3CCCC3)ccc2OCC1=O the results were Pf Dd2 growth 10µM.
For CN(CCc1noc(C2CC2)n1)C(=O)C1CC(=O)N(C(C)(C)C)C1 (configuration not stated) the results were Pf Dd2 growth inactive.
COc1ccc(OC)c(CN2CC[C@@H]3OCC(=O)N(Cc4c[nH]c5ccccc45)[C@H]3CC2)c1 was read as Pf Dd2 growth inactive.
c1coc(CN[C@H]2CO[C@H]3[C@@H]2OC[C@@H]3n2nnnc2Oc2ccc(-n3cncn3)cc2)c1 was read as Pf Dd2 growth inactive.
`COc1ccccc1CCNC(=O)C1CCN(c2nnc(C)c3c(C)n(-c4ccc(C)cc4)nc23)CC1` gave Pf Dd2 growth 6.3µM.
Screening O=C(NC1CCN(c2cc(-c3ccc(Cl)cc3)[nH]n2)C1)c1ccncc1 (configuration not stated) returned Pf Dd2 growth inactive.
